Screens (PubChem)
Rows were chosen to be rich in hits. Some 2.8% of all compounds tested hit in one or more screens of this group.
Granule exo inh = blocks lytic granule exocytosis. TALL-104 LAMP-1 surface exposure, flow cytometry; cells stimulated with thapsigargin and PMA. inhibition, % at 10 µM. actives 0.66% (n = 360,000). AID 651702;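 active = inhibition above about 55%, limit read from the data; inconclusive = no clear call, values can overlap the other calls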
PP1 inh = PP1-alpha (human) inhibition in PP5 counter-screen; P62136; purified PP1alpha, OMFP fluorescence; inhibition, % at 6.7 µM; actives 0.9% (n = 320,000); AID 2235;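 active = inhibition above the mean inhibition of all tested compounds plus 3 SD, computed separately for each screening campaign, cut at about 15% in these data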
PP5 primary = PP5 (human) phosphatase inhibition; purified PP5c, OMFP substrate fluorescence; inhibition, % at 6.7 µM; actives 0.18% (n = 320,000); AID 1987;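 active = inhibition above the campaign's mean inhibition across all tested compounds plus 3 SD, cut at about 9.5% in these data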;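 note: 0% = DMSO only and 100% = 100 µM cantharidin control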
Target sequence (P53041 whole entry, looked up): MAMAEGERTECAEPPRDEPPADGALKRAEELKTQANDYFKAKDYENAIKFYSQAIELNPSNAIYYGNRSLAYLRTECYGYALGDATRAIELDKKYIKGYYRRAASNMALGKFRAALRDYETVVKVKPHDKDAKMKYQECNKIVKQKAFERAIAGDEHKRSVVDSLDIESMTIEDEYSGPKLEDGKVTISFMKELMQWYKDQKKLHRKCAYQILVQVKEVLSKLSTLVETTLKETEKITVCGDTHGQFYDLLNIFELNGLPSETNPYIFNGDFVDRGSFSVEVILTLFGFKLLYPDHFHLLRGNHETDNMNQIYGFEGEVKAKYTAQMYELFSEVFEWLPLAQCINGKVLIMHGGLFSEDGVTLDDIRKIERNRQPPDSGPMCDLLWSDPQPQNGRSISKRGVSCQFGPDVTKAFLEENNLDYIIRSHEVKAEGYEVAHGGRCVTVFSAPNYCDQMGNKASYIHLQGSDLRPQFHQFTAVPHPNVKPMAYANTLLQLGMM
IDE act = boosts human insulin-degrading enzyme activity in HEK cells. P14735. FAbeta-B cleavage, fluorescence polarization; 0% vehicle, 100% cell-free pure enzyme wells. activation, % at 5.96 µM. actives 0.073% (n = 340,000). AID 493087;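 active = activation above the mean of all tested compounds plus 3 SD, set per screening campaign, cut at about 17% in these data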
SKKanGAS inh = blocks kanamycin growth of S. pyogenes SKKanGAS strain. BacTiter-Glo, 6 h. inhibition, % at 7.5 µM. actives 1.3% (n = 300,000). AID 1662;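 active = mean replicate score, as percent of positive control median, at least 50; inconclusive = mean below 50 but one replicate at or above 50; inactive = mean and every replicate below 50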;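 note: strain carries kanamycin resistance gene driven by streptokinase promoter and grows in 40 µg/ml kanamycin; loss of luminescence reflects streptokinase promoter inhibition or plain growth inhibition; 0% = median of DMSO wells and 100% = positive control at its reference dose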
IDE inh = cellular human IDE inhibition | HEK cells, FAbetaB cleavage, fluorescence polarization | AID 434962 | inhibition, % at 5.59 µM | actives 0.41% (n = 320,000) | P14735;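 active = percent inhibition above the average of all tested compounds plus 3 SD, set per screening campaign, cut at about 16% in these data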;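 note: IDE supplied by intact live HEK cells; FP after avidin binding of uncleaved biotin substrate so inhibition keeps polarization high; 0% = DMSO wells and 100% = 60 µM reference IDE inhibitor Ii1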
Numbers without * were called inactive; ? = inconclusive; . = not tested or not shown.

SMILES | Granule exo inh | PP1 inh | PP5 primary | IDE act | SKKanGAS inh | IDE inh
COc1ccccc1-c1cn[nH]c1-c1ccc(OCc2ccc(F)cc2)cc1O | 14.7 | -3.1 | 3.2 | 1.6 | 51.2* | -1.7
c1ccc(-n2c3ccccc3c3ccccc32)cc1 | -6.8 | -8.8 | 3.5 | . | 58.3* | -3.8
Cc1ccc(OCC(=O)NNC(=O)c2ccccc2OCc2c(C)noc2C)cc1 | -3.5 | -0.1 | -1.4 | 7.3 | -4.6 | 6.9
O=C(Nc1nc2ccccc2n1CCOc1ccccc1)c1ccco1 | 28.9 | -2.1 | 3.4 | 6.6 | 77.1* | -5.7
CCCNC(=O)Cn1cnc2sc(C(=O)NCCN(CC)CC)c(C)c2c1=O | -0.6 | 16.3* | 4.7 | -1.9 | -5.2 | -1.4
CC1=C(C(=O)OCc2ccccc2)C(c2ccc([N+](=O)[O-])cc2)NC(=O)N1CCCC(=O)O (centres undefined) | 61.9* | -0.9 | 0.9 | -1.6 | 2.6 | -5.2
CC(C)(C)NC(=O)C(c1ccc(-c2ccccc2)cc1)N(C[C@H]1CC[C@@H]([C@@H]2CC[C@H](CO)O2)O1)C(=O)c1ccc(C(C)(C)C)cc1 (some centres undefined) | 6.8 | . | . | -1.4 | . | .
CC(/C=C/c1ccco1)=N\NC(=O)c1cc(Cl)ccc1O | -2.3 | 2.0 | 0.9 | 2.8 | 69.8* | 0.3
COc1ccccc1NC1CCCCC1NS(=O)(=O)c1ccccc1 (centres undefined) | 7.6 | -1.4 | 2.1 | -2.4 | 2.4 | 1.1
COc1ccc(CC(N)c2csc(NC(=O)Nc3ccccc3-c3ccccc3)n2)cc1 (centres undefined) | 4.8 | . | . | . | . | .
COc1cccc(CN2CCN(Cc3ccc4c(NC(C)=O)cccc4n3)CC2CCO)c1 (centres undefined) | -5.7 | 0.8 | 0.5 | 0.0 | -5.9 | -1.2
Cc1cnc(NC(=O)c2c(O)c3cccc4c3n(c2=O)CCC4)s1 | . | . | . | . | -3.6 | .
O=C(Nc1nc2cc3c(cc2s1)OCCO3)c1ccco1 | 5.5 | -0.2 | 3.5 | 1.3 | 61.6* | 0.1
COc1ccc(-c2cccc(C3CC=CC4C3C(=O)N(Cc3ccccc3)C4c3ccc(OC)c(Cl)c3)c2)cc1 (centres undefined) | -4.3 | 9.9 | 0.3 | -5.0 | -2.6 | -1.3
O=C1OC(c2ccc(F)cc2)=C/C1=C\c1ccc([N+](=O)[O-])o1 | . | -1.9 | 0.2 | . | 68.4* | 5.7
Cc1c(N)cc(S(=O)(=O)O)cc1NC(=O)c1cccc([N+](=O)[O-])c1 | -3.3 | . | . | 2.1 | . | .
Cc1ccc(CNS(=O)(=O)c2ccc(-n3cccn3)cc2)cc1 | -7.6 | . | . | . | . | .
CCCn1c(=O)c(C(=O)NNC(=O)c2ccccc2Cl)c(O)c2ccccc21 | -8.1 | 6.1 | 0.6 | -0.4 | 86.1* | -3.8
O=C(CSc1nc(=O)n2ccccc2n1)N1N=C(c2cccs2)CC1c1ccc(F)cc1 (centres undefined) | -8.5 | 10.2 | 1.9 | -4.1 | -9.6 | 6.3
CCC(C)n1c(NC(=O)c2ccccc2)c(C#N)c2nc3ccccc3nc21 (centres undefined) | 8.3 | 5.2 | 5.6 | -3.8 | 69.1* | 1.7
Oc1ccc(Br)cc1/C=N/NC(=S)NCCc1ccccc1 | -6.0 | 1.3 | 3.9 | 2.2 | 89.7* | 0.7
CCc1ccc(NC(=O)COC(=O)/C(=C/c2ccccc2OC)c2ccccc2)cc1 | 1.7 | 10.0 | 2.5 | 3.7 | -6.4 | 1.4
CC1=NN(C(=O)c2cccc(Cn3nc(C)c([N+](=O)[O-])c3C)c2)C(O)(C(F)(F)F)C1 (centres undefined) | 0.8 | 0.7 | 3.4 | 5.4 | -6.5 | 2.4
Cc1nnc(SCC2=C(C(=O)O)N3C(=O)C(NC(=O)C(C)n4nc(C(F)(F)F)cc4C)C3SC2)s1 (centres undefined) | -5.5 | 1.9 | -0.5 | 1.4 | 102.6* | -1.3
Cc1[nH][nH]c(=O)c1C(c1c(C)[nH][nH]c1=O)c1cn(Cc2ccc(F)cc2)c2ccccc12 | 2.4 | 13.6 | 6.3 | 5.5 | . | 0.2
SMILES | Granule exo inh | PP1 inh | PP5 primary | IDE act | SKKanGAS inh | IDE inh
O=C(CCNC(=O)c1ccc([N+](=O)[O-])cc1)Nc1nc2ccccc2[nH]1 | -0.9 | . | . | -2.2 | . | .
Cc1ccc(-n2ncc(C(=O)Nc3cc(Cl)cc(Cl)c3)c2C2CCNCC2)cc1C | 88.1* | . | . | 7.8 | -6.0 | .
Clc1ccc(COc2ccccn2)cc1Cl | -2.7 | -0.7 | 2.8 | 4.6 | -1.2 | 2.9
CCN(Cc1ccccc1)c1ccccc1 | 3.6 | . | . | 2.7 | . | .
CC(C)Cc1nc(N2CCCCC2)c(C#N)c2c1CCC2 | -3.8 | -0.3 | -1.1 | 8.8 | 51.3* | -1.6
CC(C)(C)c1ccc2c(c1)OC(C(=O)N/N=C/c1ccc([N+](=O)[O-])o1)CO2 (centres undefined) | 20.6 | 8.3 | 2.3 | . | 66.3* | -2.7
CCCc1nnc(NC(=O)CCC(=O)N2CCN(c3ccccc3)CC2)s1 | -12.3 | -1.4 | 0.6 | -0.9 | -6.9 | -6.2
Cc1cccnc1Nc1nc(-c2ccccc2)cs1 | 1.4 | -0.5 | 2.1 | 2.1 | 13.9 | 2.8
CNc1oc(-c2ccccc2Cl)nc1C#N | 0.3 | -1.1 | 0.6 | 4.5 | -1.5 | -4.0
O=C1C[C@@H]2c3c(cccc3CN1Cc1ccccc1Br)C[C@@H](O)[C@H]2O | 18.5 | . | . | 0.1 | . | .
COc1cccc(-c2nn3c(-c4ccccn4)nnc3s2)c1 | 0.3 | 16.8* | -1.1 | 0.2 | 1.0 | 9.7
O=C(CSc1nnc(SCc2ccccc2)s1)N/N=C/C=C/c1ccccc1[N+](=O)[O-] | -2.9 | 15.6* | 4.5 | 1.9 | -0.1 | 6.6
CCOc1cc(/C=N/Nc2cccc(C(=O)O)c2)ccc1OC(=O)c1ccccc1 | 0.6 | . | . | 4.6 | 50.1* | .
CCOc1ccc(N2C(=O)CC(Sc3n[nH]c(-c4ccccc4)n3)C2=O)cc1 (centres undefined) | 8.8 | 1.4 | 1.0 | -8.3 | -0.6 | 1.1
c1ccc(COc2ncnc3c2ncn3CCCNCc2ccc3c(c2)OCO3)cc1 | 3.6 | . | . | 1.5 | . | .
C=C(C)COc1ccc(-c2n[nH]c(C)c2Oc2ccccc2OC)c(O)c1 | 74.5* | 1.0 | 4.2 | 6.1 | 4.4 | 0.4
CCC(C)[C@H]1CNCCN1CCc1cccc(F)c1 (some centres undefined) | -4.9 | 0.2 | -0.8 | 6.3 | 5.0 | -0.6
CCc1nc2ccc(C(=O)Nc3cc(-c4ccccc4)ccc3OC)cn2c1N(C)Cc1nccs1 | 20.0 | . | . | . | . | .
CCOC(=O)c1ccc(Oc2cn[nH]c2-c2ccc(OCC(=O)NN)cc2O)cc1 | -11.4 | 6.5 | 2.0 | 0.5 | 99.2* | -0.3
CCN1CCN(CCNC(=O)CCCn2nc(C)c3c(C)n(-c4ccc(C)cc4)nc3c2=O)CC1 | -4.9 | 11.0 | 0.0 | 0.7 | 1.1 | -4.0
CCCC(=O)NC(c1cccc([N+](=O)[O-])c1)c1ccc2cccnc2c1O (centres undefined) | -5.2 | . | . | . | . | .
O=C(N/N=C/c1cc(Br)ccc1O)c1ccccc1Cl | 1.8 | 5.2 | 2.8 | -5.7 | 68.4* | -3.0
CCO[C@@H]1OC(C(=O)N2CCN(Cc3ccccc3)CC2)=C[C@H](c2coc3ccccc3c2=O)[C@H]1CCCO | 8.3 | -0.6 | 0.1 | -1.8 | -1.8 | 5.5
COc1ccc(/C=N/NC(=O)CCn2cnc(-c3ccccc3)c2-c2ccccc2)cc1 | -0.9 | -0.6 | 3.5 | -0.6 | 105.4* | -0.8
